Screening results: PubChem, National Center for Advancing Translational Sciences (NCATS)
HCV inh – inhibitors of hepatitis C virus infection. Huh7.5.1 HCVcc-Cre infection, luciferase reporter, 44 h. Potency, µM (top dose mostly 41.8 µM), for the others: at the highest dose activity change, negative = inhibition, hits mostly inhibitors. 340,000 compounds, 3.4% hits; further: potency means the concentration at half of the fitted maximal effect; on the % scale 0 is the no-effect control and ±100 the full control effect
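Seed cells (1,000/well) for 4 h; treat with compound and infect with HCVcc-Cre, moi about 0.5. Incubate 44 h, then detect luciferase activity.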
HCMV inh – human cytomegalovirus inhibition. HFF cells, HCMV-luciferase reporter, 72 h; hits give low values. activity change, negative = inhibition, % at 57.5 µM. 410,000 compounds, 4.5% hits. AID 1259415; in the data active means activity change below about -60%; inconclusive means no clear call, values can overlap the other calls; inactive means above about -39%; further: on the % scale 0 is the no-effect control and ±100 the full control effect
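Human foreskin fibroblasts infected with luciferase-reporter HCMV at MOI 1 PFU/cell, compounds at two doses. Luciferase measured 72 h post infection; normalized to buffer-only basal and Salinomycin (10uM) controls.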
SARS PLP yeast – inhibitors of SARS-CoV papain-like protease in yeast; S. cerevisiae expressing SARS-CoV PLpro, growth rescue; Potency, µM (highest dose often 32.9 µM), inactives show at the highest dose activity, positive = growth rescue, actives largely listed as activators; 330,000 compounds, 0.19% hits; calls by dose curve; further: potency means the concentration at half of the fitted maximal effect; 0% is about no effect; nearly all actives have a fitted effect of over 55% in size
Pf growth 48h – inhibits P. falciparum growth in the first generation, 48 h. P. falciparum luciferase growth in erythrocytes, 48 h. Potency, µM (series often up to 28.7 µM), for the others: at the top dose activity change, negative = inhibition, usual class: inhibitors. 310,000 compounds, 5.9% hits; further: potency means the concentration at half of the fitted maximal effect; on the % scale 0 is the no-effect control and ±100 the full control effect
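Growth was read as firefly luciferase luminescence after a 48 h, 37 C, 5% CO2 exposure of compounds to reporter-bearing P. falciparum cultures (0.1% parasitemia, 2% hematocrit final) in Albumax-supplemented RPMI 1640.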
Pf growth 96h – inhibits malaria parasite growth, 96 h; P. falciparum luciferase reporter growth, 96 h; Potency, µM (top dose mostly 28.7 µM), for the others: at the top dose activity change, negative = inhibition, most hits filed as inhibitors; 320,000 compounds, 6.9% hits; further: potency means the concentration at half of the fitted maximal effect; on the % scale 0 is the no-effect control and ±100 the full control effect
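Compounds incubated with erythrocytes infected by luciferase-expressing P. falciparum (2% hematocrit, 0.05% parasitemia final) for 96 hours, 37 C in 5% CO2. Growth inhibition scored as decreased luciferase luminescence.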
Sm TGR inh – blocks Schistosoma mansoni thioredoxin glutathione reductase; Q962Y6; purified TGR, DTNB reduction, TNB absorbance 405 nm; Potency, µM (series often up to 114 µM), for the others: at the top dose activity change, negative = inhibition, usual class: inhibitors; 360,000 compounds, 3% hits; further: potency means the concentration at half of the fitted maximal effect; on the % scale 0 is the no-effect control and ±100 the full control effect; nearly all actives have a fitted effect of over 60% in size
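First, TGR (20 nM dispensed) and NADPH were mixed with compound. Second, a 15 min room-temperature incubation followed. Third, further NADPH and then DTNB were added to start the reaction. Finally, TNB absorbance was monitored kinetically.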
* hit, by the source's call; [ ] = remark or other dose. Hits are enriched below; roughly 15% of the tested compounds scored in any of these assays. Unless noted, the call rests on the fitted dose curve; in most records, active means well fitted curve in the direction sought with a large enough effect; inconclusive means small, poorly fitted or top-dose-only effect, or another doubt; inactive means no such curve, though single readings can be large; an effect the other way counts as inactive or inconclusive.

Screening Cc1ccc(NC(=O)Cn2nnc3ccccc32)cc1 returned HCV inh 4.8%, HCMV inh 142.9, SARS PLP yeast -0.3%, Pf growth 48h 96.2%, Pf growth 96h -24.2% and Sm TGR inh -0.7%.
`CCOc1ccc(NC(=O)CN2CCN(C(=O)c3ccco3)CC2)cc1S(=O)(=O)N1CCCC1` gave HCV inh 2.7%, HCMV inh 35.2, SARS PLP yeast 0.7%, Pf growth 48h inconclusive, Pf growth 96h 14.7µM* and Sm TGR inh 1.2%.
COCCCNc1nc2ccccc2nc1NS(=O)(=O)c1cc(Cl)ccc1Cl was read as HCV inh -1.6%, HCMV inh inconclusive, SARS PLP yeast -4.8%, Pf growth 48h -2.1%, Pf growth 96h -14.6% and Sm TGR inh 1.1%.
`CC(=O)Nc1ccc(CN2C(=O)C(C)ON=C2c2ccccc2-c2ccco2)cc1` (stereo not given) gave HCMV inh 37.5.
For CCN1CCN(c2ccc(S(=O)(=O)N3CCCCC3)cc2NC(=O)c2cc3ccccc3o2)CC1 the results were HCV inh inconclusive, HCMV inh -12.4, SARS PLP yeast 3.7%, Pf growth 48h 4.15µM*, Pf growth 96h 2.08µM* and Sm TGR inh 5.4%.
`O=C(CNC(=O)c1ccccc1)N/N=C/c1cn[nH]c1-c1ccccc1` gave HCV inh 2.4%, HCMV inh 5.2, SARS PLP yeast 12.1%, Pf growth 48h -5.2%, Pf growth 96h inconclusive and Sm TGR inh -1.2%.
`Cc1cccc(CCn2c(=O)c3ccccc3n(Cc3cccc(F)c3)c2=O)c1` gave HCMV inh 3.7 and Sm TGR inh 8.6%.
Screening Cc1cc2cc(CNC(=O)CCC(=O)O)ccc2[nH]1 returned HCV inh 1.2%, HCMV inh -2.1, SARS PLP yeast 0.4%, Pf growth 48h 60.3%, Pf growth 96h -3.9% and Sm TGR inh 0.0%.
O=C(O)/C=C/c1ccc(S(=O)(=O)N2CCN(CCN3C(=O)C4C5C=CC(C5)C4C3=O)CC2)cc1 (stereo not given) was read as HCV inh -0.7%, HCMV inh inconclusive, SARS PLP yeast 1.9%, Pf growth 48h inconclusive, Pf growth 96h 1.85µM* and Sm TGR inh -19.1%.
`COc1ccc(-c2csc3ncnc(N4CCN(S(=O)(=O)c5cccs5)CC4)c23)cc1` gave HCV inh 8.91µM*, HCMV inh -70.6*, SARS PLP yeast 4.7%, Pf growth 48h inconclusive, Pf growth 96h 0.0% and Sm TGR inh 1.8%.
Screening CCN(CC)S(=O)(=O)c1ccc(N2CCOCC2)c(NC(=O)CCC2CCCCC2)c1 returned HCV inh -5.2%, HCMV inh -12.8, SARS PLP yeast -18.4%, Pf growth 48h 8.28µM*, Pf growth 96h inconclusive and Sm TGR inh -11.2%.
`O=C1c2ccccc2C(=O)N1OS(=O)(=O)c1ccccc1` gave HCV inh -5.4%, SARS PLP yeast -13.8%, Pf growth 48h 5.9%, Pf growth 96h -18.5% and Sm TGR inh 1.26µM*.
For Cc1cc(C)nc(NS(=O)(=O)c2ccc(NC(=O)Cc3ccccc3)cc2)n1 the results were HCV inh 2.0%, HCMV inh -27.2, SARS PLP yeast -3.0%, Pf growth 48h -1.8%, Pf growth 96h 13.1µM* and Sm TGR inh 0.7%.
CCc1nc2ccc(C(=O)NCc3ccc(OC)cc3)cn2c1N(C)CCC(C)C was read as HCMV inh -0.9.
For COc1ccc(NC(=O)C2Cc3ccccc3CN2C(=O)c2ccco2)cc1 (stereo not given) the results were HCV inh -1.9%, HCMV inh 1.5, SARS PLP yeast 0.2%, Pf growth 48h -0.6%, Pf growth 96h 4.8% and Sm TGR inh inconclusive.
`CN(C)CCCN(C(=O)c1ccc2c(c1)CCCC2)c1nc2ccc(F)cc2s1` gave HCV inh 7.94µM*, HCMV inh -29.3, SARS PLP yeast -33.8%, Pf growth 48h 8.28µM*, Pf growth 96h inconclusive and Sm TGR inh -9.8%.
O=C(Oc1ccc(-c2nnco2)cc1)c1cc(S(=O)(=O)N2CCOCC2)ccc1F was read as HCMV inh 20.7.
For CSc1cccc(NC(=O)N2CCN(c3cc(-c4noc(C)n4)ccc3C)CC2)c1 the results were HCMV inh -12.5 and Sm TGR inh 6.6%.
CCOC(=O)C(C#N)=C1CCN(Cc2ccccc2)CC1 was read as HCV inh -6.5%, HCMV inh 46.5, SARS PLP yeast 2.5%, Pf growth 96h 7.38µM* and Sm TGR inh inconclusive.
For COC(=O)C1=C(C)N(CCCCCC(=O)O)C(=O)NC1c1ccccc1 (stereo not given) the results were HCV inh 15.9% and HCMV inh 5.5.
CC1CCCN(S(=O)(=O)c2ccc(S(=O)(=O)N3CCCN(Cc4ccccc4)C3)cc2)C1 (stereo not given) was read as HCV inh inconclusive, HCMV inh 16.4, SARS PLP yeast 5.3% and Sm TGR inh -28.4%[11.4 µM].
Screening CCOc1ccc(NC(=O)CSc2nnnn2-c2ccc(C(N)=O)cc2)cc1 returned HCV inh 11.8%, HCMV inh -18.3, SARS PLP yeast 0.7%, Pf growth 48h 25.9%, Pf growth 96h 18.3% and Sm TGR inh 8.3%.
Screening CCCOc1ccc(CNC(=O)C2CCN(C(=O)N3CCOc4ccccc43)CC2)cc1 returned HCV inh inconclusive, HCMV inh -15.9, SARS PLP yeast -4.3%, Pf growth 48h inconclusive, Pf growth 96h inconclusive and Sm TGR inh -12.1%.
`Cc1ccc(C(=O)N2CCN(C3c4cccc5cccc(c45)C3NS(=O)(=O)c3ccccc3)CC2)cc1` (stereo not given) gave HCV inh inconclusive, HCMV inh -18.0, SARS PLP yeast -0.8%, Pf growth 48h 2.08µM*, Pf growth 96h inconclusive and Sm TGR inh 1.2%.
For O=C(N/N=C/c1cc2ccccc2nc1Cl)[C@H]1C[C@@H]1c1ccccc1 the results were HCV inh inconclusive, HCMV inh -38.7, SARS PLP yeast 3.8%, Pf growth 48h 2.62µM*, Pf growth 96h 1.65µM* and Sm TGR inh -10.3%.
CCC(C)[C@H]1CN=C(N)N1CCc1cc(C(F)(F)F)cc(C(F)(F)F)c1 (stereo not given in full) was read as HCV inh 2.1%, HCMV inh -5.1, SARS PLP yeast 0.0%, Pf growth 48h 4.65µM*, Pf growth 96h 2.08µM* and Sm TGR inh -3.6%.
